We go through 1 sequence from publication PMC7862700, “An all-to-all approach to the identification of sequence-specific readers for epigenetic DNA modifications on cytosine”.

Holding throughout (experiment): DAPPL (digital affinity profiling via proximity ligation, sequencing); 10 mM Tris-HCl pH 7.5, 50 mM NaCl, 1 mM DTT, 4% glycerol, room temperature, 30 min; GST-TFs on glutathione beads, 16-mer random dsDNA library, 0.1% formaldehyde crosslink after washing; high values mean tight binding
One experiment has as its target T1, FLI1 (Homo sapiens, UniProt Q01543 1-452).
T1 sequence: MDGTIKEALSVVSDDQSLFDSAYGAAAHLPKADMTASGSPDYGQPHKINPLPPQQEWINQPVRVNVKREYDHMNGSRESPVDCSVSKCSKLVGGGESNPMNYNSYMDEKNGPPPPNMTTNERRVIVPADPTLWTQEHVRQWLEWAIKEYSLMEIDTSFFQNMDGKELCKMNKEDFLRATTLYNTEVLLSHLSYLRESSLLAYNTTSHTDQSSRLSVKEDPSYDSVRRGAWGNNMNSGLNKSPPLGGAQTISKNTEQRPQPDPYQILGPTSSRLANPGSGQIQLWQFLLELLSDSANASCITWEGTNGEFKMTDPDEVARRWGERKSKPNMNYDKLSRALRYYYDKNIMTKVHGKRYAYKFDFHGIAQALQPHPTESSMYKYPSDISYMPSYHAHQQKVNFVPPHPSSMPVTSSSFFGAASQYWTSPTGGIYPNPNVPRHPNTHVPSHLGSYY
As to conditions: protein: recombinant; tags: N-terminal GST; dsDNA, one strand shown. In short, it runs like this:
(§1)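 Pools were built from human transcription factors expressed in yeast as GST fusions, captured on glutathione beads and DNA-barcoded, along with a tag-only sample. Incubation with 200 nmole of a 16-mer random double-stranded DNA library lasted 30 min at room temperature in Tris/NaCl/DTT/glycerol buffer, and was followed by washing, 0.1% formaldehyde crosslinking, proximity ligation, PCR amplification and Illumina NextSeq500 sequencing. Binding signal is the quotient of each hexamer's read frequency for a factor and its frequency for the tag-only sample.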

A further experiment concerns the target T2, ELK1 (Homo sapiens, UniProt P19419 1-428).
T2 sequence: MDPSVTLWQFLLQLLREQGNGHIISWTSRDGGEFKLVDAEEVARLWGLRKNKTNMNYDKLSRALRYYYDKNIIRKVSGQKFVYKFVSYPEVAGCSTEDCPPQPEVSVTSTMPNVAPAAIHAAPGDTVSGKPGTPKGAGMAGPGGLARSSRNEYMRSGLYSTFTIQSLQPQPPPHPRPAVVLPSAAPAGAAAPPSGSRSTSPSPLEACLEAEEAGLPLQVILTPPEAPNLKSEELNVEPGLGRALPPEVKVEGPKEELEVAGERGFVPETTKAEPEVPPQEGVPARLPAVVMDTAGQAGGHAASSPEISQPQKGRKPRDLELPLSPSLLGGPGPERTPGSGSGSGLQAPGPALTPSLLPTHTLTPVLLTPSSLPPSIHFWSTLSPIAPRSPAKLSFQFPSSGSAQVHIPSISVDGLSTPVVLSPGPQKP
As to conditions: protein: recombinant; tags: N-terminal GST; dsDNA, one strand shown. In short, it runs like this: as §1

For a further experiment, the target named is T3, GABPA (Homo sapiens, UniProt Q06546 1-454).
T3 sequence: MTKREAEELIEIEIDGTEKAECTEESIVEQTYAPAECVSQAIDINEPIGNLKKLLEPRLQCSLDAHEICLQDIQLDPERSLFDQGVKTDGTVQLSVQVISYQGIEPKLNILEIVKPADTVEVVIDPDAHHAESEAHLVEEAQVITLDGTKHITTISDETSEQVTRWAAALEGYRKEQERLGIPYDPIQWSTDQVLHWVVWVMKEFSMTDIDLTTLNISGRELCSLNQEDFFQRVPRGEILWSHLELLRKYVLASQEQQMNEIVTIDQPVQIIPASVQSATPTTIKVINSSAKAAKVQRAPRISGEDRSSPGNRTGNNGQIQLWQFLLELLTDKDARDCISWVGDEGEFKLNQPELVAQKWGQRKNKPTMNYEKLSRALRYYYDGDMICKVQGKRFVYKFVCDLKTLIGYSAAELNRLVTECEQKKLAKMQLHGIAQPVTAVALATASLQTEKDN
As to conditions: protein: recombinant; tags: N-terminal GST; dsDNA, one strand shown. In short, it runs like this: as §1

The target of the next experiment is T4, ERG (Homo sapiens, UniProt P11308 1-479).
T4 sequence: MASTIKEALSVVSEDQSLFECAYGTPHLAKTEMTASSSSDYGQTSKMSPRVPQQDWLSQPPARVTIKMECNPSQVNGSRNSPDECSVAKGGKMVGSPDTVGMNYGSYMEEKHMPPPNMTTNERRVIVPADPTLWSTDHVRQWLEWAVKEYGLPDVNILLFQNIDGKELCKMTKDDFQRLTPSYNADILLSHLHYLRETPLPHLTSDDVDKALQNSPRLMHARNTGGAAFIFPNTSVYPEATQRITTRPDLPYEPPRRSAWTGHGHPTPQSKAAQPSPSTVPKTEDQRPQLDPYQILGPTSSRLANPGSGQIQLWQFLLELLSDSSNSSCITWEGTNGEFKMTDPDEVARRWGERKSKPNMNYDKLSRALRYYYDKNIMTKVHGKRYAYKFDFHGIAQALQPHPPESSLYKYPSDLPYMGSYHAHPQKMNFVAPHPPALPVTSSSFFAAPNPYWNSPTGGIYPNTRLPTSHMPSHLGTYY
As to conditions: protein: recombinant; tags: N-terminal GST; dsDNA, one strand shown. In short, it runs like this: as §1

For a further experiment, the target named is ELF1 (Homo sapiens, UniProt P32519 1-619). As to conditions: protein: recombinant; tags: N-terminal GST; dsDNA, one strand shown. In short, it runs like this:
as §1

Another experiment deals with T5, EHF (Homo sapiens, UniProt Q9NZC4 1-300).
T5 sequence: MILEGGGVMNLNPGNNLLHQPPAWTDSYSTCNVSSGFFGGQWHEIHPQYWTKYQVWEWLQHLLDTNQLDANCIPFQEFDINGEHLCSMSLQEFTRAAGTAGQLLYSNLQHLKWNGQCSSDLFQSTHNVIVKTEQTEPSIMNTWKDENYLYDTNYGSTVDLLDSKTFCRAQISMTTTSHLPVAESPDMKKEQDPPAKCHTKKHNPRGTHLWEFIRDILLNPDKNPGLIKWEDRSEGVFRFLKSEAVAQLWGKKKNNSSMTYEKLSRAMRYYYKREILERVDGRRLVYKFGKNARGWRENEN
Particulars: protein: recombinant; tags: N-terminal GST; dsDNA, one strand shown. In short, it runs like this: as §1

Another experiment has as its target SPI1 (Homo sapiens, UniProt P17947 1-270). Particulars: protein: recombinant; tags: N-terminal GST; dsDNA, one strand shown. In short, it runs like this: as §1
The target in the next experiment is SPIB (Homo sapiens, UniProt Q01892 1-262). As to conditions: protein: recombinant; tags: N-terminal GST; dsDNA, one strand shown. In short, it runs like this:
as §1

The next experiment deals with T6, ELK3 (Homo sapiens, UniProt P41970 1-407).
T6 sequence: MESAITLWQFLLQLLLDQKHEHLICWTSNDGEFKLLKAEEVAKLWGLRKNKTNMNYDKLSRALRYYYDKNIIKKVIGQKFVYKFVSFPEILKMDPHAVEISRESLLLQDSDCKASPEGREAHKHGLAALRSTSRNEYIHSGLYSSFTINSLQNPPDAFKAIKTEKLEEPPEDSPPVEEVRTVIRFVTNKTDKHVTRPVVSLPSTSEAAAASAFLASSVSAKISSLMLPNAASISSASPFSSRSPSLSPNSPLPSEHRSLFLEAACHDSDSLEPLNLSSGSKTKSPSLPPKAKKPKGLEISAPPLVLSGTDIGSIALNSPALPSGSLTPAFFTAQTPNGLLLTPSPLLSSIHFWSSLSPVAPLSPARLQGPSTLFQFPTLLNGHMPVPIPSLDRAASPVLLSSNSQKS
As to conditions: protein: recombinant; tags: N-terminal GST; dsDNA, one strand shown. In short, it runs like this:
as §1

The target in a further experiment is T7, FEV (Homo sapiens, UniProt Q99581 1-238).
T7 sequence: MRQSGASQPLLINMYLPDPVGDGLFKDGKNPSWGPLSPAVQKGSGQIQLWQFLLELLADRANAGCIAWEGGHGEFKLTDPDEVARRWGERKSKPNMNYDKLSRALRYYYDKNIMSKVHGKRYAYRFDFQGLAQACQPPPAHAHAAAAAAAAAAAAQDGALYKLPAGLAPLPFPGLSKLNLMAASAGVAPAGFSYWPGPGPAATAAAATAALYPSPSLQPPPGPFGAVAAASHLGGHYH
Particulars: protein: recombinant; tags: N-terminal GST; dsDNA, one strand shown. In short, it runs like this:
as §1

The target of the next experiment is ETV5 (Homo sapiens, UniProt P41161 1-510). Particulars: protein: recombinant; tags: N-terminal GST; dsDNA, one strand shown. In short, it runs like this:
as §1

The next experiment deals with HSF1 (Homo sapiens, UniProt Q00613 1-529). As to conditions: protein: recombinant; tags: N-terminal GST; chain copies: 3; dsDNA, one strand shown. In short, it runs like this:
as §1

Another experiment concerns the target T8, SPIC (Homo sapiens, UniProt Q8N5J4 1-248).
T8 sequence: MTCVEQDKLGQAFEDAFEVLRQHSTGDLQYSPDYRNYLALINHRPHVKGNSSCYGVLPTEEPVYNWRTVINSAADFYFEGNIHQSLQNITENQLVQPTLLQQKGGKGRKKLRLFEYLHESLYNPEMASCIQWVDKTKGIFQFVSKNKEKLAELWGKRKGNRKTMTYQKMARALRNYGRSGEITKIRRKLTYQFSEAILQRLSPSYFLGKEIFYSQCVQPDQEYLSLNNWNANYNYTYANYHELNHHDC
Particulars: protein: recombinant; tags: N-terminal GST; dsDNA, one strand shown. In short, it runs like this:
as §1

The target of another experiment is ELF4 (Homo sapiens, UniProt Q99607 1-663). Particulars: protein: recombinant; tags: N-terminal GST; dsDNA, one strand shown. In short, it runs like this:
as §1

A further experiment has as its target T9, ELK4 (Homo sapiens, UniProt P28324-2 1-405).
T9 sequence: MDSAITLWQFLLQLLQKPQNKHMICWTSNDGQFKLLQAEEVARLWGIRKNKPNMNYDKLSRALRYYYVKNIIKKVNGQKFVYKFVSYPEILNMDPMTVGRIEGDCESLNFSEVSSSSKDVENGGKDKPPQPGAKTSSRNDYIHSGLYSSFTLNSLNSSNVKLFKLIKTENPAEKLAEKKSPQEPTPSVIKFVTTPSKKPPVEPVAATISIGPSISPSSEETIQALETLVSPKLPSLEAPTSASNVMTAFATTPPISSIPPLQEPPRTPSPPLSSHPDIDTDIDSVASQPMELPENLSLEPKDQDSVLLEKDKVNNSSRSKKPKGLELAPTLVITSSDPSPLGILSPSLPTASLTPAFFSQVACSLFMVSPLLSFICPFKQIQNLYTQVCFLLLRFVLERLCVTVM
As to conditions: protein: recombinant; tags: N-terminal GST; dsDNA, one strand shown. In short, it runs like this:
as §1

For another experiment, the target named is T10, ETV2 (Homo sapiens, UniProt O00321 1-342).
T10 sequence: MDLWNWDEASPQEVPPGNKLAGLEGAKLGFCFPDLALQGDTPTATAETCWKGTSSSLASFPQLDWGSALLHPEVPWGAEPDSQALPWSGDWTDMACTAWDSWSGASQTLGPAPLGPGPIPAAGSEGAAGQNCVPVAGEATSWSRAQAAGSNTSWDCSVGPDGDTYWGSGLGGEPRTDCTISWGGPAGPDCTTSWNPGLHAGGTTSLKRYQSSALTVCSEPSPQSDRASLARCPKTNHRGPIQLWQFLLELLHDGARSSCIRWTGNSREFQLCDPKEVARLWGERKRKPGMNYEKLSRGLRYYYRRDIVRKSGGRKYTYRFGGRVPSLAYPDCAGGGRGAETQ
As to conditions: protein: recombinant; tags: N-terminal GST; dsDNA, one strand shown. In short, it runs like this: as §1

For a further experiment, the target named is T11, ELF3 (Homo sapiens, UniProt P78545 1-371).
T11 sequence: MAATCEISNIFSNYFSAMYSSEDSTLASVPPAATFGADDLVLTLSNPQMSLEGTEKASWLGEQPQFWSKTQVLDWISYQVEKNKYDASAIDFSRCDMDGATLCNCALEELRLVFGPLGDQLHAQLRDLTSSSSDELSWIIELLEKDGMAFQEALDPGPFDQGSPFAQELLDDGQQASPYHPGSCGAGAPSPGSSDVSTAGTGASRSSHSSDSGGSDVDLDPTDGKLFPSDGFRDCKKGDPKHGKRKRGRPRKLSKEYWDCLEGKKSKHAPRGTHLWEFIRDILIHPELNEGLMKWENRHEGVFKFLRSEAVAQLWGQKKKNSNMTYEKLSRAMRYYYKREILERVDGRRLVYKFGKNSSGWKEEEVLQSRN
As to conditions: protein: recombinant; tags: N-terminal GST; dsDNA, one strand shown. In short, it runs like this: as §1

In a further experiment the target is CRX (Homo sapiens, UniProt O43186 1-299). Particulars: protein: recombinant; tags: N-terminal GST; dsDNA, one strand shown. In short, it runs like this: as §1
A further experiment has as its target ETV1 (Homo sapiens, UniProt P50549 1-477). As to conditions: protein: recombinant; tags: N-terminal GST; dsDNA, one strand shown. In short, it runs like this:
as §1

Chain of SPIB (Q01892 whole entry): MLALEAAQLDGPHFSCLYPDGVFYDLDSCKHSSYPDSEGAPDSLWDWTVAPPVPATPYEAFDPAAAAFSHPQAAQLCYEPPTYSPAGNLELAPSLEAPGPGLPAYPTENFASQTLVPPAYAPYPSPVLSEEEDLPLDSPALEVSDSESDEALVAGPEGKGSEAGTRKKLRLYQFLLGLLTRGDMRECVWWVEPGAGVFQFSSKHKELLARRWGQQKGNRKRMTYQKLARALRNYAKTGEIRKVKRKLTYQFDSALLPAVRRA
Chain of ELF4 (Q99607 whole entry): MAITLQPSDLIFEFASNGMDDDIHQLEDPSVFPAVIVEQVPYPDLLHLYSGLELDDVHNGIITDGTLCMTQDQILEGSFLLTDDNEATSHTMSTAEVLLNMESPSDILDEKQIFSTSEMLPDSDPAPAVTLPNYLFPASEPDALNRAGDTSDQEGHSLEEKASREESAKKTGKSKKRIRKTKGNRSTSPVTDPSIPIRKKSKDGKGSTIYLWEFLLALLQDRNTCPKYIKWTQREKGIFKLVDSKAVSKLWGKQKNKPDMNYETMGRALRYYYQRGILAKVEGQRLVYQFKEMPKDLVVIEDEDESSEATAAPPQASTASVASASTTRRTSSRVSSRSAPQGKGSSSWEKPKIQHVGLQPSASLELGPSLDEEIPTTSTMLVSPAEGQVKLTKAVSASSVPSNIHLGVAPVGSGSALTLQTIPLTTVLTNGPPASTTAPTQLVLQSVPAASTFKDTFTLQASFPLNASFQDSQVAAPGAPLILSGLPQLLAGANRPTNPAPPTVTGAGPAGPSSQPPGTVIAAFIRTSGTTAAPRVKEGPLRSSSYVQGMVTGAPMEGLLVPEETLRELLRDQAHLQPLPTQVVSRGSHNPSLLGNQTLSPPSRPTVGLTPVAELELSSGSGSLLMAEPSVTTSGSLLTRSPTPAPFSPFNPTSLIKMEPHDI
Chain of CRX (O43186 whole entry): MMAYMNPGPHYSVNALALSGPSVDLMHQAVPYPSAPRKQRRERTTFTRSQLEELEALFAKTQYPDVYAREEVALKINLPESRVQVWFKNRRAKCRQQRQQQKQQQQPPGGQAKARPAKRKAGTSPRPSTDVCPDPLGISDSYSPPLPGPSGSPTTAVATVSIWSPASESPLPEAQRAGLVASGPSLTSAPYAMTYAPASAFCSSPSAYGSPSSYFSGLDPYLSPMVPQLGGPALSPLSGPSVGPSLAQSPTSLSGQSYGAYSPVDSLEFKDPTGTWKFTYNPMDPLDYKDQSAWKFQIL
Chain of ETV5 (P41161 whole entry): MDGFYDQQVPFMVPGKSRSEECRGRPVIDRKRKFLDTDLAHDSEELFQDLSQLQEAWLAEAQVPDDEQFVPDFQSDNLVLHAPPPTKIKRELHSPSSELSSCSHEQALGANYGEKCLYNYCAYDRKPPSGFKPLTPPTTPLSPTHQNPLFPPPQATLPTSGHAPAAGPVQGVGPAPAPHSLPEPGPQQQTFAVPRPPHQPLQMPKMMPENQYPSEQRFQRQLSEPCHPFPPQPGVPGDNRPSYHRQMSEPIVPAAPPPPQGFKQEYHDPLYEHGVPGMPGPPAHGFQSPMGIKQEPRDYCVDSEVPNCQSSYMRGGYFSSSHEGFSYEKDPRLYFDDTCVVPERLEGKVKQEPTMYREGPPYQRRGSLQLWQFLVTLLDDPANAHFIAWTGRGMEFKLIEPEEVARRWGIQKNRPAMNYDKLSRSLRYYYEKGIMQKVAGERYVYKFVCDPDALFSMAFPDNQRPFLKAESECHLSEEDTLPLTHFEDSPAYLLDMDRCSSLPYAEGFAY
Chain of ELF1 (P32519 whole entry): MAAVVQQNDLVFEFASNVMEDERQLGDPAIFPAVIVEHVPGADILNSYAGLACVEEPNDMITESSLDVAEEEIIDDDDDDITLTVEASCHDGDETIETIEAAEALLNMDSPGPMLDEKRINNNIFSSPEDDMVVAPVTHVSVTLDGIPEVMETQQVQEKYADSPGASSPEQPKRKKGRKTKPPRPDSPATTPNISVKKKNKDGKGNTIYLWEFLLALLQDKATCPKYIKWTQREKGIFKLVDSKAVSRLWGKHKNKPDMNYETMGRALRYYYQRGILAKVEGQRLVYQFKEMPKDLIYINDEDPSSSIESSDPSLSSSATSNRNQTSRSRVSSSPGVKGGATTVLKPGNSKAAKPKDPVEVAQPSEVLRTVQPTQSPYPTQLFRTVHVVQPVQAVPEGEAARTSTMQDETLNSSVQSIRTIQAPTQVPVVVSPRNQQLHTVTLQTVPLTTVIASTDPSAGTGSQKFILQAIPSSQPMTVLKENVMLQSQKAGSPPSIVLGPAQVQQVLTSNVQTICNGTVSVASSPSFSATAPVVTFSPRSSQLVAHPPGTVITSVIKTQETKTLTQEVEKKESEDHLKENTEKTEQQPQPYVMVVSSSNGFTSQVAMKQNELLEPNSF
Chain of HSF1 (Q00613 whole entry): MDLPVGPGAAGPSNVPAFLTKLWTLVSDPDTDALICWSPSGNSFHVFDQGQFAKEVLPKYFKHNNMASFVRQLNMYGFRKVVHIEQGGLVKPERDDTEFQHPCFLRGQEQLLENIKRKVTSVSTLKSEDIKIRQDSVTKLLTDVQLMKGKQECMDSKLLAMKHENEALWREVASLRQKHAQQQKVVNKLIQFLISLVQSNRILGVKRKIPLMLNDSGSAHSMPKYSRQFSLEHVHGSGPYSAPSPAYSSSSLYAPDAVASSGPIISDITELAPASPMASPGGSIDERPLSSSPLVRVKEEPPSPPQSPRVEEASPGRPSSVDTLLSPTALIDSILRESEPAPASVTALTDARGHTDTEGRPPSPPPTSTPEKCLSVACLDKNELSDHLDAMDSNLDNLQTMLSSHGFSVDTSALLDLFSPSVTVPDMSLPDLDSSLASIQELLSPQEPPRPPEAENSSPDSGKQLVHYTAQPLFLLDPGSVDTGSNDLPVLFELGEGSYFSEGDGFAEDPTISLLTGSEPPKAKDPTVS
Chain of ETV1 (P50549 whole entry): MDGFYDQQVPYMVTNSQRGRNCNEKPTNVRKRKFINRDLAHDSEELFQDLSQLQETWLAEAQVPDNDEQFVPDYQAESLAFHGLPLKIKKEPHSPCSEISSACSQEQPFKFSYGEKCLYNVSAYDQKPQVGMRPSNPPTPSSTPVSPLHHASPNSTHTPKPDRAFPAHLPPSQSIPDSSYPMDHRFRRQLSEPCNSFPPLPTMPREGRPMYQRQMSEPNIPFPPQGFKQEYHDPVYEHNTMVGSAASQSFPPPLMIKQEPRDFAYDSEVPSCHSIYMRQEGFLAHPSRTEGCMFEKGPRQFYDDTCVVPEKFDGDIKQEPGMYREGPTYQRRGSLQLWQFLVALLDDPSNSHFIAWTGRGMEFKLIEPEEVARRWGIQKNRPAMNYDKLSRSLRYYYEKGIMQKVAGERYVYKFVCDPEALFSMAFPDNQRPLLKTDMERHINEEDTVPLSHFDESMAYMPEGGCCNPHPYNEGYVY

With GTTACT, the binding signal with FLI1 was 1.25 fold enrichment (6-mer frequency, TF over GST control); with ELK1 it was 1.28 fold enrichment (6-mer frequency, TF over GST control); in the experiment with GABPA it was 1.13 fold enrichment (6-mer frequency, TF over GST control); with ERG it was 1.33 fold enrichment (6-mer frequency, TF over GST control); in the experiment with ELF1, 1.22 fold enrichment (6-mer frequency, TF over GST control); with EHF it was 1.37 fold enrichment (6-mer frequency, TF over GST control). Also, the binding signal with SPI1 is 1.3 fold enrichment (6-mer frequency, TF over GST control); in the experiment with SPIB, 1.23 fold enrichment (6-mer frequency, TF over GST control); in the experiment with ELK3, 1.31 fold enrichment (6-mer frequency, TF over GST control); in the experiment with FEV it was 1.17 fold enrichment (6-mer frequency, TF over GST control); with ETV5, 1.28 fold enrichment (6-mer frequency, TF over GST control); in the experiment with HSF1 it was 1.03 fold enrichment (6-mer frequency, TF over GST control). The binding signal in the experiment with SPIC was 1.31 fold enrichment (6-mer frequency, TF over GST control); with ELF4, 1.18 fold enrichment (6-mer frequency, TF over GST control); with ELK4, 1.09 fold enrichment (6-mer frequency, TF over GST control); with ETV2, 1.19 fold enrichment (6-mer frequency, TF over GST control); with ELF3, 1.4 fold enrichment (6-mer frequency, TF over GST control); with CRX it was 1.03 fold enrichment (6-mer frequency, TF over GST control). Besides, the binding signal in the experiment with ETV1 was 1.17 fold enrichment (6-mer frequency, TF over GST control).
